Potency and affinity values are given separately.
Columns and labels:
Klebsiella pneumoniae = conditions: Concentration 32 ug.mL-1;; ASSAY_TEST Inhibition of Bacterial Growth; detection method Absorption (OD600); MEDIA CAMHB; plate type 384well; NBS; CORNING #3640; time 18 hr
Candida albicans = conditions: Concentration 32 ug.mL-1; ASSAY_TEST Inhibition of Fungal Growth; detection method Absorption (OD530)
Cryptococcus neoformans = conditions: Concentration 32 ug.mL-1; ASSAY_TEST Inhibition of Fungal Growth; detection method Resazurin; Absorption (OD600-OD570); plate type 384well; NBS; CORNING #3640

Compound	Inhibition (Klebsiella pneumoniae) [%]	Inhibition (Candida albicans) [%]	Inhibition (Cryptococcus neoformans) [%]
CCc1ccc(NC(=O)Cn2nc3c4cc(-c5ccc(Cl)cc5)nn4ccn3c2=O)cc1	19.83	3.83	-20.86
COc1cc(NC(=O)Cn2nc3ccc(-c4ccc(C)c(C)c4)nn3c2=O)cc(OC)c1	2.14	14.91	-15.3
CCCCn1c(=O)c2sccc2n2c(=O)n(CC(=O)NC(C)CC)nc12 (stereo not drawn)	-2.58	3.27	-15.7
Cc1ccc(-c2cc3c4nnc(SCC(=O)Nc5cccc(Br)c5)n4ccn3n2)cc1	4.45	7.43	-29.25
COc1cc(OC)c(NC(=O)Cn2nc3ccc(-c4ccc(C)c(C)c4)nn3c2=O)cc1Cl	7.84	1.07	-20.51
COc1ccc(Cl)cc1NC(=O)CSc1nc2ccccc2n2cnnc12	13.26	6.06	-17.53
COC(=O)c1ccccc1NC(=O)Cn1nc2c(Oc3cccc(OC)c3)nccn2c1=O	-16.2	1.71	-7.59
COc1cccc(NC(=O)Cn2nc3c(Oc4ccccc4)nccn3c2=O)c1	-9.5	1.78	-2.51
O=C(Cn1nc2c3c4c(sc3ncn2c1=O)CCCC4)Nc1ccc2c(c1)OCO2	4.23	4.71	-14.52
COc1cccc(-n2ccn3c(SCC(=O)c4cc(C)ccc4C)nnc3c2=O)c1	13.22	5.19	-12.08
COc1ccc(CNC(=O)CSc2nnc3c4cc(-c5ccc(OC)cc5)nn4ccn23)cc1	-0.91	1.93	-6.67
CC(C)(C)Sc1ccc2nn(CC(=O)N3CCN(c4ccc(F)cc4)CC3)c(=O)n2n1	10	3.9	-8.43
CC(C)c1nnc2c(=O)n(CC(=O)Nc3cccc(F)c3)c3ccccc3n12	24.07	3.13	-19.58
COc1ccc(N2CCN(C(=O)Cn3nc4ccc(-c5ccc(Cl)cc5)nn4c3=O)CC2)cc1	-0.61	7.77	-9.26
Cc1ccc(-c2ccc3nn(Cc4cccc(Cl)c4)c(=O)n3n2)cc1C	12.21	1.14	-10.16
CCOc1ccc(-n2ccn3c(SCC(=O)NCc4ccccc4Cl)nnc3c2=O)cc1	10.62	2.57	-15.06
O=S(=O)(c1ccc2nncn2c1)N(Cc1cc(F)cc(F)c1)c1ccc2c(c1)OCO2	11.56	2.54	-7.84
COc1cc(NC(=O)Cn2nc3n(CCc4ccccc4)c(=O)c4ccccc4n3c2=O)cc(OC)c1	10.27	12	-22.83
CCOc1ccc(-n2ccn3c(SCC(=O)c4ccc(C)cc4)nnc3c2=O)cc1	10.63	1.13	-5.35
Cc1nnc2c(S(=O)(=O)N(Cc3ccc(F)cc3)c3ccc(F)c(F)c3)cccn12	11.53	8.25	-10.38
COC(=O)c1ccc(NC(=O)Cn2nc3c(Oc4ccccc4)nccn3c2=O)cc1	-0.72	3.86	-10.09

Compound	Inhibition (Klebsiella pneumoniae) [%]	Inhibition (Candida albicans) [%]	Inhibition (Cryptococcus neoformans) [%]
Cc1ccccc1CSc1nnc2c(=O)n(-c3ccc(F)c(F)c3)ccn12	9.65	4.14	-9.1
Cc1ccc(-c2ccc3nn(CC(=O)Nc4ccccc4)c(=O)n3n2)cc1C	3.8	-1.46	-10.8
COc1cccc(CN(c2ccc(F)cc2)S(=O)(=O)c2ccc3nnc(C)n3c2)c1	7.98	-0.17	-13.2
COc1ccccc1-n1ccn2c(SCc3cccc(Cl)c3)nnc2c1=O	1.3	1.65	-7.59
COc1cccc(-n2ccn3c(SCC(=O)c4ccc(Br)cc4)nnc3c2=O)c1	9.61	5.24	-5.95
Cc1nnc2c(=O)n(CC(=O)Nc3ccc(Cl)cc3F)c3ccccc3n12	7.95	0.4	-18.26
Cc1oc(-c2cccc(Cl)c2)nc1CSc1nc2ccccc2n2c(C(C)C)nnc12	8.12	1.38	-17.47
CCOc1ccc(C(=O)CSc2nnc3c(=O)n(-c4ccc(Br)cc4)ccn23)cc1	15.85	8.18	-11.96
COc1ccc(-c2cc3c4nn(CC(=O)Nc5ccc(C)c(C)c5)c(=O)n4ccn3n2)cc1	5.79	-0.09	-15.38
COC(=O)c1ccc(NC(=O)CSc2nnc3c4cc(-c5ccc(OC)cc5)nn4ccn23)cc1	13.79	0.37	-25.69
COc1ccccc1NC(=O)Cn1nc2c(Sc3ccccc3)nccn2c1=O	-2.04	1.31	-4.93
O=C(CSc1nnc2c3cc(-c4ccc(F)cc4)nn3ccn12)NCCc1ccccc1	7.72	2.21	-23.19
Cc1ccc(N(Cc2cc(F)cc(F)c2)S(=O)(=O)c2cccn3c(C)nnc23)cc1	11.68	5.37	-9.88
CCc1ccccc1Sc1nccn2c(=O)n(CC(=O)Nc3ccc(C)cc3)nc12	-4.69	39.33	-9.26
CC(C)Sc1ccc2nn(CC(=O)Nc3ccccc3F)c(=O)n2n1	9.69	2.46	-3.85
CSc1cccc(NC(=O)Cn2c(=O)c3nnc(C(C)C)n3c3ccccc32)c1	10.43	3.45	-18.2
Cc1nnc2ccc(S(=O)(=O)N(Cc3cccc(F)c3)c3ccc(F)cc3)cn12	4.75	1.87	-9.68
Cc1nnc2ccc(S(=O)(=O)N(Cc3ccccc3)c3cccc(F)c3)cn12	4.18	2.53	-9.94
O=c1c2nnc(-c3cccc([N+](=O)[O-])c3)n2ccn1-c1ccc(F)cc1	11.79	5.6	-10.38
Cc1ccc(-c2cc3c4nnc(CCC(=O)NCCCc5ccccc5)n4ccn3n2)cc1C	12.56	-0.09	-29.9
CC(C)CCNC(=O)CSc1nnc2c(=O)n(-c3ccc(F)cc3)ccn12	11.65	4.94	-13.8

Compound	Inhibition (Klebsiella pneumoniae) [%]	Inhibition (Candida albicans) [%]	Inhibition (Cryptococcus neoformans) [%]
Cc1ccc(NC(=O)Cn2nc3c4cc(-c5ccc(Cl)cc5)nn4ccn3c2=O)cc1C	9.71	6.69	-22.86
O=C(Cn1nc2nc(Nc3ccc(F)cc3)ccn2c1=O)N1CCCc2ccccc21	14.82	2.56	-7.45
Cc1cc2nn(CC(=O)Nc3ccccc3C)c(=O)n2c(Nc2ccc(F)c(C)c2)n1	13.6	21.67	-6.31
COc1cccc(NC(=O)Cn2nc3c(=O)n(-c4ccc(Br)cc4)ccn3c2=O)c1	6.98	1.08	-6.3
O=S(=O)(c1ccc2nncn2c1)N(Cc1ccc(Cl)cc1)c1ccc2c(c1)OCO2	8.29	2.29	-11.3
O=S(=O)(c1cccn2cnnc12)N(Cc1ccccc1F)c1ccc(F)c(F)c1	13.33	5.39	-3.16
COc1cc(NC(=O)Cn2nc3c4c5c(sc4ncn3c2=O)CCCC5)cc(OC)c1	4.67	7.26	-16.68
COc1ccc(NC(=O)Cn2nc3c(SC4CCCCC4)nccn3c2=O)cc1	11.17	6.08	-26.97
COc1ccc(-c2cc3c4nn(CC(=O)Nc5ccc(F)cc5)c(=O)n4ccn3n2)cc1	1.02	15.17	-16.6
COCCCNC(=O)CSc1nnc2c(=O)n(Cc3ccccc3F)ccn12	15.39	4.29	-16.33
Cc1ccc(NC(=O)Cn2nc3ccc(SC4CCCCC4)nn3c2=O)cc1	-2.92	2.85	-17.59
CC(C)c1ccc(NC(=O)CSc2nnc3c(=O)n(-c4ccccc4)ccn23)cc1	7.22	-0.59	-12.85
Cc1ccc(Oc2nccn3c(=O)n(CC(=O)NCc4ccccc4Cl)nc23)cc1	6.19	1.69	-7.33
COc1ccc(NC(=O)c2ccc3nn(CC(=O)Nc4ccc(S(C)(=O)=O)cc4)c(=O)n3c2)cc1	1.84	15.13	-4.16
CC(C)CCn1c(=O)c2sccc2n2c(=O)n(Cc3ccccc3Cl)nc12	16.14	-1.94	-23.98
CCOc1ccc(-n2ccn3c(SCC(=O)c4ccc(OC)cc4)nnc3c2=O)cc1	12.65	0.38	-12.6
CC(C)c1nnc2c(=O)n(CC(=O)Nc3ccc(F)cc3)c3ccccc3n12	21.13	1.82	-21.16
CCc1nnc2ccc(S(=O)(=O)N(Cc3ccc(OC)cc3)c3ccc(F)cc3)cn12	10.6	0.7	-9.28
Cc1ccc(Cl)cc1NC(=O)CSc1nc2ccccc2n2c(C)nnc12	2.82	5.91	-21.14

— ChEMBL document CHEMBL4513146, “CO-ADD screening of Karazin Kharkiv National University (Ukraine) compounds”
